# Results from PubChem BioAssay AID493201 (National Center for Advancing Translational Sciences (NCATS), 2011).
# Records with an inconclusive call do not appear. Unmarked numbers belong to inactive results. Active and inactive are the calls of the source. The call rests on the fitted dose curve; in most records, active means well fitted activation curve with a large enough effect; inconclusive means small, poorly fitted or top-dose-only effect; inactive means no such curve, though single readings can be large or run the other way.
# Test: qHTS Assay for Identifying a Potential Treatment of Ataxia-Telangiectasia: Secondary assay (no NCS) hit validation;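 further: phosphorylated KAP1 signal as a proxy for ATM-like kinase activity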; on activation: 0% is about no effect
# Conditions: A-T patient fibroblasts, AlphaLISA, no DNA damage added, 90 min; series mostly up to 76.9 µM; activation: at the top concentration
# Method in brief: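 hTERT-immortalized A-T patient fibroblasts (F2112), 500 cells/well, exposed to compounds at up to 76.7 uM final without NCS at 37C. KAP-1 phosphorylation measured by AlphaLISA after lysis and 6 h detection at 25C.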
# Potency means the concentration at half of the fitted maximal effect.
SMILES,activation,Potency
O=C(C[n+]1cccc2ccccc21)c1ccc(NC(=O)c2ccccc2)cc1,-0.848%,
CC(C)c1ccc(-c2cc(C(=O)N3CCOCC3)c3cc(Br)ccc3n2)cc1,-6.09%,
NC(=O)C1CCN(Cc2nc3cc(C(F)(F)F)ccc3c(=O)[nH]2)CC1,-11.9%,
N#CCN1C(=O)C(=O)N(Cc2cccc(Cl)c2)C1=O,29.7%,
COc1cc(/C=N/NC(=O)c2c(C)nc3ccc(Cl)cn23)cc(OC)c1OC,,3.68 µM (active)
COc1ccc(N(CCC#N)C(=O)/C(C#N)=C\c2cccs2)cc1,-4.35%,
c1ccc(CSc2nnc(-c3ccco3)n2Cc2ccco2)cc1,-5.38%,
CC(=O)c1sc2nc(C)c3c(c2c1N)CCCC3,46.1%,
O=C(N/N=C/c1cccc2ccccc12)c1cccnc1,0%,
O=C(O)CCCN1C(=O)/C(=C/C=C/c2ccco2)SC1=S,3.23%,
CCOc1ccccc1CNC(=O)Cn1c(=O)oc2ccccc21,,32.8 µM (active)
CC(C)NC(=O)c1ccc(COc2ccc(C(C)(C)C)cc2)o1,20.4%,
CN(C)C(=O)CN(C)S(=O)(=O)c1ccc(Cl)cc1,-2.15%,
COC(=O)Cc1ccc(NC(=S)NCCSc2ccc(Cl)cc2)cc1,-0.848%,
COc1ccccc1-n1c(SCC(N)=O)nc2sc3c(c2c1=O)CCC3,-2.61%,
CCCc1ccc(S(=O)(=O)Nc2ccc(C)c(NS(C)(=O)=O)c2)cc1,-7.83%,
O=C1C2C3C=CC(CC3)C2C(=O)N1c1cccc(Br)c1 (centres undefined),-5.08%,

SMILES,activation,Potency
Cc1cc(C)n2nc(C(=O)OCCOc3ccc(F)cc3)nc2n1,,58.2 µM (active)
O=C(CSc1ccccn1)N/N=C/C=C/c1ccccc1,-21.7%,
CNC(=O)c1ccc(-c2cc3onc(-c4ccccc4)c3c(=O)n2C)cc1,,18.4 µM (active)
Cc1[nH]c2c(C)cccc2c1CN1CCC(CO)(Cc2ccccc2)CC1,,1.84 µM (active)
CCN(c1ccccc1)S(=O)(=O)c1ccc(Cl)c(C(=O)N(CC2CCCO2)C2CCS(=O)(=O)C2)c1 (centres undefined),,14.6 µM (active)
CCN(CC)CCNC(=O)CCc1c(C)nc2c(c(C)nn2-c2ccc(C)cc2)c1C,-2.54%,
CCCCN(c1nc2ccccc2nc1Cl)S(=O)(=O)c1ccc(C)cc1,17.4%,
Cc1cccc(NC(=O)/C(C#N)=C/c2ccc(F)cc2)n1,,1.84 µM (active)
CCOC(=O)C1CCN(C(=O)c2cc3cc(Cl)ccc3[nH]2)CC1,1.08%,
N#C/C(=C/c1ccc(F)cc1)C(N)=S,-3.23%,
Cc1ccc(NC(=O)Nc2cccnc2)cc1NC(=O)Nc1cccnc1,-0.87%,
COc1ccc2c(c1)c(N=NC(N)=S)c(O)n2CC(=O)c1ccccc1,0%,
COc1cc(CCC(C)NCc2ccccc2)ccc1O (centres undefined),-6.96%,
O=C1CN(C(=O)NCC(=O)N[C@H](C(=O)O)c2ccccc2)c2ccccc2N1,-0.87%,
COc1ccc(C2(C)CC(C)(C)Nc3ccccc32)cc1 (centres undefined),-1.08%,
COc1ccc(-c2nn(C)c(=O)[nH]2)cc1,15.1%,
COc1ccc(-n2c(=S)[nH]c3ccccc3c2=S)cc1,-3.23%,
